# PubChem BioAssay AID686970 (National Center for Advancing Translational Sciences (NCATS), 2013)
# The campaign covered roughly 360,000 compounds. About 6,000 (1.7%) were called active. Roughly 8% stayed inconclusive and do not appear here. The sample holds actives, similar compounds and a random draw of the others, so the mix is not that of the screen. Calls follow the shape of the dose curve; as a rule, active = well fitted cell-killing curve with a large enough effect; inconclusive = small, poorly fitted or top-dose-only effect, or effect the other way; inactive = flat fitted curve, though single readings scatter.
# Test: qHTS for induction of synthetic lethality in tumor cells producing 2HG: qHTS for the HT-1080-NT fibrosarcoma cell line;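 also: NT is the 2HG producing partner of a matched IDH1 knockdown line; nearly all actives have a fitted effect of over 55% in size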;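 as to activity, negative = less viability: 0% = DMSO-treated cells and -100% = media-only wells without cells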
# Conditions: HT-1080-NT fibrosarcoma viability, CellTiter-Glo ATP luminescence, 48 h; series mostly up to 46.1 µM; activity, negative = less viability: at the top concentration
# Summary of the method: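 Luminescent CellTiter-Glo readout after 48 hours of compound exposure at 37 degrees C defined viability of HT-1080-NT cells. Activity was normalized to DMSO wells and cell-free media wells; concentration-response curves were fitted and assigned curve classes.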
# Potency is read from the fitted curve at half-maximal effect.
Compound,"activity, negative = less viability",Potency
CC1(C(=O)NS(=O)(=O)c2cccs2)CCN1C(=O)Cc1ccc(-c2ccccc2)cc1 (stereo not given),0.809% (inactive),–
O=C(Nc1ccc(Cl)cc1)Nc1nnc(/C=C/c2ccccc2)s1,-3.6% (inactive),–
CC1(C)C2CCC1(C)C(OC(=O)c1ccc(O)cc1)C2 (stereo not given),17.4% (inactive),–
O=C(O)CC1=C(Nc2ccccc2)C(=O)N(c2ccccc2)C1c1ccc(Cl)cc1 (stereo not given),5.31% (inactive),–
O=C(Nc1ccc(Cl)cc1)N1CCc2[nH]c3ccccc3c2C1,-22.4% (inactive),–
CCN1CCN(CCNC(=O)c2ccc(/C=C3/Sc4ccccc4N(Cc4cccc(C)c4)C3=O)cc2)CC1,–,23.1 µM (active)
Cc1ccc(C)c(NC(=O)c2ccc3nccnc3c2)c1,-1.09% (inactive),–
O=C(CCl)Nc1cccc(CP(=O)(c2ccccc2)c2ccccc2)c1,–,4.11 µM (active)
CC(C)(C)c1ccc(S(=O)(=O)NC(=O)C2(C)CCN2C(=O)CC2CC2)cc1 (stereo not given),16.8% (inactive),–
O=C(OCc1cn([C@@H]2C[C@H](c3ccc(Cl)cc3)N(Cc3cccs3)C[C@H]2O)nn1)c1ccccc1,1.48% (inactive),–
CCCCC(=O)N(C)c1c(CC)nc2c(OCc3ccc(S(C)(=O)=O)cc3)cccn12,-15% (inactive),–
CCOc1cccc(-n2nnnc2-c2ccc(OC)cc2)c1,–,5.8 µM (active)
CCNC(=O)C1(C)CCCN1C(=O)c1ccc(N(C)C)cc1 (stereo not given),14.3% (inactive),–
O=C(/C(=C/c1cccc(Cl)c1)c1nc2ccccc2[nH]1)c1ccccc1,–,5.17 µM (active)
O=C(NCc1ccccc1)C1c2ccccc2OCC(=O)N1C1CC1 (stereo not given),20.8% (inactive),–
CCCCOCCCNC(=O)C[C@@H]1C[C@@]2(C(=O)OCC)CCCC=C2N(CCC2=CCCCC2)C1=O,–,16.4 µM (active)
Cc1ccc(OCC(=O)OC(C)CN(C)Cc2ccccc2)cc1 (stereo not given),1.64% (inactive),–
COc1ccc(C(C(=O)NCc2ccccc2)n2c(=O)c(-c3ccccc3)nc3ccccc32)cc1 (stereo not given),-16.2% (inactive),–
CCOc1cccc(=O)c2c(C)n(CC3CCCO3)c(C)c12 (stereo not given),-0.086% (inactive),–
CCc1ccc(C(CNc2nc(C(F)(F)F)nc3ccccc23)N(C)C)cc1 (stereo not given),–,23.1 µM (active)
CC1(Oc2ccccc2-c2ccno2)CCN(Cc2ccc(-c3ccccc3)o2)C1 (stereo not given),-24.5% (inactive),–
CC(C)c1ccc2c(c1)c(SC(C)(C)C)c(CC(C)(C)C(=O)O)n2Cc1ccc(Cl)cc1,–,13 µM (active)
O=S(=O)(O)c1nc2ccccc2n1Cc1ccc(Cl)cc1Cl,-0.293% (inactive),–
COC(=O)c1ccc2nc(-c3ccc(C)cc3)c(Cc3ccc(OC)cc3C)n2c1,2.62% (inactive),–

Compound,"activity, negative = less viability",Potency
COc1cccc(CNc2nc(C(F)(F)F)nc3ccccc23)c1,–,23.1 µM (active)
CCN(CC)CCNc1ccc(Cl)cc1[N+](=O)[O-],-3.02% (inactive),–
Cc1ccccc1S(=O)(=O)NC(=O)C1(C)CCN1C(=O)Cc1ccc(Cl)cc1Cl (stereo not given),0.417% (inactive),–
COc1ccc(CNc2nccs2)cc1,-2.05% (inactive),–
Cc1cc(NC(=O)CCC(=O)N(c2ccccc2)C(C(=O)NC2CCCC2)c2ccncc2)no1 (stereo not given),17% (inactive),–
CSc1ccccc1NC(=O)COC(=O)CCCOc1ccc(C)cc1,3.43% (inactive),–
CCC(C)CN1C(=O)CSCC1(C)C(=O)NCc1ccccc1 (stereo not given),-3.54% (inactive),–
CCOC(=O)c1cc(-c2sc(NC(=O)c3ccccc3)nc2C)n(Cc2ccccc2)n1,-27.9% (inactive),–
COc1ccc(CNS(=O)(=O)c2ccc(-c3cnc(C4CC4)o3)cc2)cc1,-19.8% (inactive),–
NC(=O)Cn1cc(/C=N\NS(=O)(=O)c2ccccc2)c2ccccc21,0.259% (inactive),–
Cc1cc(C)nc(SCc2ccccc2C#N)n1,-13.3% (inactive),–
CC(=O)Nc1cc(-c2ccc(N3CCN(C)CC3)cc2)cn2c(-c3cccc(C(=O)N(C)C)c3)cnc12,22.9% (inactive),–
CCOC(=O)[C@]12CCC=C1N(Cc1cccc3ccccc13)C(=O)[C@H](CC(=O)NCc1cccc(C(F)(F)F)c1)C2,-28.6% (inactive),–
CCCCN(C=O)c1c(CC)nc2c(OCc3ccccc3C(=O)OC)cccn12,-26.4% (inactive),–
CC1(C(=O)NS(=O)(=O)c2ccc(C#N)cc2)CCN1C(=O)c1ccc(C2CCCCC2)cc1 (stereo not given),-12.9% (inactive),–
O=C(NCc1ccc(F)cc1F)[C@@H]1CCCN1C(=O)[C@@H]1CCCN1C(=O)c1cccc(Cl)c1,10.8% (inactive),–
FC(F)(F)c1ccccc1Cc1c(-c2ccccc2)nc2c3ccccc3ccn12,3.49% (inactive),–
Cc1ccccc1CN1C(=O)CSCC1(C)C(=O)Nc1c(C)cccc1C (stereo not given),9.72% (inactive),–
COc1ccc(C2Nc3ccc(NC(=O)COC(C)=O)cc3C(=O)N2Cc2ccccc2)cc1COc1ccc(NC(C)=O)cc1 (stereo not given),-28.8% (inactive),–
CN1C(CC(=O)Nc2ccc(Br)cc2)c2ccccc2CC1(C)C (stereo not given),–,18.4 µM (active)
CCC(=O)N1CCCC1(C)C(=O)Nc1ccc2c(c1)CCN2C(C)=O (stereo not given),27.2% (inactive),–
COC(=O)CC1=NN(c2ccccc2)C(=O)C1,9.15% (inactive),–
Cc1ccc(S(=O)(=O)N2CC3C(=O)C[C@@H](c4ccccc4Cl)N(S(=O)(=O)c4ccc(C)cc4)C3CC2c2ccccc2)cc1 (stereo not given in full),4.22% (inactive),–
CCCC(O)(CCC)C(=O)NN(C(=O)CCl)c1cccc(C)c1,–,6.51 µM (active)

Compound,"activity, negative = less viability",Potency
COc1ccc(CNC(=O)Cc2ccc(-c3ccccc3)cc2)cc1OC,–,14.6 µM (active)
O=Cc1cn(CCOc2ccc(F)cc2)c2ccccc12,5.53% (inactive),–
COc1cccc(C(O)c2ncc(-c3ccc4ccccc4c3)[nH]2)c1 (stereo not given),-8.84% (inactive),–
CCCCCc1c(-c2ccc(OC)c(OC)c2)ncn1CCc1ccccc1OC,–,20.6 µM (active)
O=C(Nc1cccc(F)c1)NC1CCCCCCC1,-29.5% (inactive),–
COc1ccc(CCNC(=S)NC(=O)/C=C/c2ccc(C)cc2)cc1OC,–,6.31 µM (active)
Cc1ccc(NC(=O)Cn2nnc(C(=O)NCc3ccco3)c2N)c(C)c1,–,20.6 µM (active)
CCCCCCn1c(=O)n2n(c1=O)C[C@]1(OC(=O)NCc3ccc(OC)c(OC)c3)CN(S(=O)(=O)c3ccc(C)cc3)C[C@]1(O)C2,-13.8% (inactive),–
O=C(NCCc1cccc(F)c1)C1CC(O)CN1C(=O)Nc1ccccc1 (stereo not given),5.15% (inactive),–
COc1ccc(C(=O)N[C@H](C(=O)NCc2ccccc2)C(C)C)cc1,8.29% (inactive),–
Nc1c(C(=O)Nc2ccc3c(c2)OCCO3)nnn1Cc1ccccc1,-20.1% (inactive),–
COc1ccc(S(=O)(=O)N(C)C)cc1NC(=O)COC(=O)c1n[nH]c2ccccc12,4.86% (inactive),–
CCNC(=O)C1(C)CCCN(C(=O)c2c(C)noc2C)C1 (stereo not given),17.7% (inactive),–
O=C(CCc1ccccc1Cl)Nc1ccc(S(=O)(=O)Nc2nccs2)cc1,7.81% (inactive),–
Cc1cc(NC(=O)CSc2nnnn2-c2ccc(F)cc2)no1,-1.26% (inactive),–
O=C(Nc1ccccc1)c1ccccc1Br,-0.814% (inactive),–
C=CC(=O)OCCOCCOCCOCCOC(=O)C=C,–,20.6 µM (active)
COc1cccc(-n2nc(C(=O)N3CCN(Cc4ccccc4)CC3)c3ccccc3c2=O)c1,-15.9% (inactive),–
COc1ccc(/C=C2/CCCc3ccccc3C2=O)cc1,–,8.2 µM (active)
COc1ccc(C(=O)NN(C)c2nc(-c3ccccc3)cc(C)c2S(C)(=O)=O)cc1,-2.05% (inactive),–
COc1cc2nc(Cl)nc(NC3CC3)c2cc1OC,-5.51% (inactive),–
O=C(Nc1cccc(-c2cccc(Cl)c2)c1)C1CCN(C2CCC2)CC1,–,25.9 µM (active)
COc1ccc(CCCc2nnc(SCc3nc4ccccc4c(=O)[nH]3)n2C)cc1,-18% (inactive),–
O=S1(=O)CC(N2CCN(CCO)CC2)CN1C1CCCC1 (stereo not given),25.1% (inactive),–

Compound,"activity, negative = less viability",Potency
CC1=C(C(=O)N2CCOCC2)CC(CC(=O)NCCCN(C)C)C(=O)N1Cc1ccc(C(C)(C)C)cc1 (stereo not given),14.2% (inactive),–
CCCCCn1c(=O)[nH]c2cc(C(=O)NCCCN3CCCCC3C)ccc2c1=O (stereo not given),–,23.1 µM (active)
Cc1ccsc1C(=O)OCC(=O)c1cc(C)n(CC2CCCO2)c1C (stereo not given),-2.95% (inactive),–
Cc1ccc(Cc2c(-c3ccco3)nc3ccc(Cl)cn23)cc1,–,23.1 µM (active)
CCc1nc2ccc(C(=O)NC3CCN(Cc4ccccc4)CC3)cn2c1N(CC)CCOC,3% (inactive),–
OCCc1ccc(NCCc2ccco2)cc1,18.1% (inactive),–
CCc1nc2c(OCc3ccc(F)c(F)c3)cccn2c1N(C)C(=O)c1ccco1,1.64% (inactive),–
O=C(NN=Cc1ccc2c(c1)CCC2)c1ccccc1O,0.557% (inactive),–
COc1cc2ccc(C(C)=O)c(O)c2cc1OC,-1.62% (inactive),–
O=C(COC(=O)c1cccc(Cl)c1Cl)NC1CCCCCC1,-0.557% (inactive),–
COc1cccc(C(=O)Nc2ccc3nc4n(c(=O)c3c2)CCCCC4)c1,0.489% (inactive),–
O=C(C=CC(=O)Nc1ccc(F)cc1F)Nc1ccc(F)cc1F,7.85% (inactive),–
COc1ccc(CNC(=O)C2CC(c3ccc(C(F)(F)F)cc3)=NO2)cc1 (stereo not given),-10.4% (inactive),–
C#CCOCCOCCOCCNc1nc(N2CCN(C(=O)[C@H](C(C)C)n3cc(CCO)nn3)CC2)nc(N2CCN(C(=O)[C@H]([C@@H](C)CC)n3cc(CCCN=C(N)N)nn3)CC2)n1,13.2% (inactive),–
CCCNC(=O)C1(C)CCN(C(=O)c2ccc(F)cc2Cl)C1 (stereo not given),19.7% (inactive),–
CC(NC(=O)c1ccc(N2CCNCC2)c([N+](=O)[O-])c1)C12CC3CC(CC(C3)C1)C2 (stereo not given),–,16.4 µM (active)
Cc1nc(C(F)(F)F)ccc1C(=O)N1CCC1(C)C(=O)NS(=O)(=O)c1ccccc1 (stereo not given),0.451% (inactive),–
Cc1cccc(-n2ncc3c(=O)[nH]c(SCC(=O)Nc4cc(C)on4)nc32)c1,9.3% (inactive),–
Cn1c(=O)c([N+](=O)[O-])c(Oc2ccccc2)c2ccccc21,–,18.4 µM (active)
CN(C)C(=O)c1cccc(-c2cnc3c(NC=O)cc(-c4ccc(C(=O)N5CCOCC5)cc4)cn23)c1,-6.25% (inactive),–
CCCCOC(=O)Nc1nnc(CC(=O)NCc2ccccc2)s1,–,4.11 µM (active)
CCS(=O)(=O)Nc1cccc(-c2cc(-c3ccccc3)c3cc(C)ccc3n2)c1,–,23.1 µM (active)
CC(=O)OCC(C)n1c(=O)c2ccccc2n1C(C)=O (stereo not given),3.8% (inactive),–
